Several values for one entry are separate records, joined by “and”; a condition that tells them apart may be missing. Equal entries are not always repeated. Records with an inconclusive call do not appear. Entries that show only a call come without a potency. Activity calls are given as the source filed them. Calls follow the shape of the full dose curve.
Assay: Cytotoxicity counterscreen for inhibitors of SARS-CoV-2 cell entry (AID 1645845); also: nearly all actives have a fitted effect of over 50% in size
Conditions: cell viability (SARS-CoV-2 entry assay cells); series mostly up to 57.1 µM; activity change, negative = cytotoxicity: at the top concentration
How it was run: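 48 h compound treatment (after 1 h preincubation), HEK293-ACE2 cells, 37 C/5% CO2; ATP luminescence endpoint; normalized to cell wells and media blanks.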

| SMILES | activity change, negative = cytotoxicity | outcome | Potency |
| --- | --- | --- | --- |
| CN1CCN(CCCN2c3ccccc3Sc3ccc(S(=O)(=O)N(C)C)cc32)CC1 | 0.951% (inactive) | – | – |
| Cc1ccc(C(=O)Nc2ccc(S(=O)(=O)O)c3cc(S(=O)(=O)O)cc(S(=O)(=O)O)c23)cc1NC(=O)c1cccc(NC(=O)Nc2cccc(C(=O)Nc3cc(C(=O)Nc4ccc(S(=O)(=O)O)c5cc(S(=O)(=O)O)cc(S(=O)(=O)O)c45)ccc3C)c2)c1 | -6.39% [at 27.1 µM] (inactive) | – | – |
| CCN(CC)CC(=O)OCC(=O)[C@@]1(O)CC[C@H]2[C@@H]3CCC4=CC(=O)CC[C@]4(C)[C@H]3[C@@H](O)C[C@@]21C | -27.3% (inactive) | – | – |
| C[C@@H]1C[C@H]2[C@@H]3CCC4=CC(=O)C=C[C@]4(C)[C@@]3(F)[C@@H](O)C[C@]2(C)[C@@]1(O)C(=O)COC(=O)c1ccncc1 | – | inactive | – |
| CN1CCN(C2=Nc3ccccc3Sc3ccc(Cl)cc32)CC1 | -8.45% (inactive) | – | – |
| CNC[C@H](O)c1ccc(O)c(O)c1 | – | – | inactive |
| Nc1ccc(C(=O)NCC(=O)O)cc1 | 0.898% (inactive) | – | – |
| C[C@@H](C1=C(CCN(C)C)Cc2ccccc21)c1ccccn1 | – | inactive | – |
| C[N+]1(CC2COC(c3ccccc3)(C3CCCCC3)O2)CCCCC1 (stereo not drawn) | -12.8% (inactive) | – | – |
| O=C(NC1CCN(CCc2c[nH]c3ccccc23)CC1)c1ccccc1 | 3.62% (inactive) | – | – |
| CN(C)CCN(Cc1cccs1)c1ccccn1 | – | inactive | – |
| CCCn1cnc2c1c(=O)n(CCCCC(C)=O)c(=O)n2C | – | inactive | – |
| Cc1c(N(C)C)c(=O)n(-c2ccccc2)n1C | – | inactive | – |
| C[C@]12CCC(=O)C=C1[C@@H]1C[C@@H]1[C@H]1[C@@H]3[C@@H]4C[C@@H]4[C@@]4(CCC(=O)O4)[C@@]3(C)CC[C@@H]12 | -16.9% (inactive) | – | – |
| O=C(O)/C=C/c1ccc(Cn2ccnc2)cc1 | – | – | inactive |
| COC(=O)C1=C(C)NC(COC(N)=O)=C(C(=O)OC(C)C)C1c1cccc(Cl)c1Cl (stereo not drawn) | -16.2% (inactive) | – | – |
| NC(CSCC(=O)O)C(=O)O (stereo not drawn) | 1.54% (inactive) | – | – |
| C=CC[N+]1([C@H]2C[C@H]3[C@@H]4CC[C@H]5C[C@H](OC(C)=O)[C@@H](N6CCCCC6)C[C@]5(C)[C@H]4CC[C@]3(C)[C@H]2OC(=O)CC)CCCCC1 | -10.4% (inactive) | – | – |
| NC(=O)Cc1cccc(C(=O)c2ccccc2)c1N | -11.1% (inactive) | – | – |
| COc1ccc2c(c1)c(CC(=O)O)c(C)n2C(=O)c1ccc(Cl)cc1 | – | – | inactive |

| SMILES | activity change, negative = cytotoxicity | outcome | Potency |
| --- | --- | --- | --- |
| CC(=O)OCC(=O)[C@@]1(O)CCC2C3CCC4=CC(=O)CC[C@]4(C)C3[C@@H](O)C[C@@]21C (stereo partly drawn) | 0.178% (inactive) | – | – |
| O=C(O)CCC(=O)OC[C@@H](NC(=O)C(Cl)Cl)[C@H](O)c1ccc([N+](=O)[O-])cc1 | -1.69% (inactive) | – | – |
| O=c1[nH]cnc2c1ncn2[C@@H]1O[C@H](CO)[C@@H](O)[C@H]1O | – | inactive | – |
| CC[N+](CC)(CC)CCOC(=O)C(C1CCCC1)C1CCCC1 | -7.97% (inactive) | – | – |
| CCn1cc(C(=O)O)c(=O)c2cc(F)c(N3CCNCC3)nc21 | 2.03% (inactive) | – | – |
| Cc1ccc(=O)n(-c2ccccc2)c1 | – | inactive | – |
| CC(=O)Nc1ccc(S(=O)(=O)Nc2ccc([N+](=O)[O-])cc2)cc1 | – | inactive | – |
| CCC1NC(=O)c2cc(S(N)(=O)=O)c(Cl)cc2N1 (stereo not drawn) | – | inactive | – |
| CC1(C)[C@@H]2CC[C@@]1(C)C(=O)C2 | – | inactive | – |
| O=C1C(c2[nH]c3ccccc3c2O)=Nc2ccccc21 | – | inactive | – |
| N[C@@H](Cc1c[nH]c2ccc(O)cc12)C(=O)O | 3.41% (inactive) | – | – |
| CC(O)COc1ccccc1 (stereo not drawn) | – | inactive | – |
| CCCNC(C)(C)COC(=O)c1ccccc1 | – | inactive | – |
| CCCCC1(COC(=O)CCC(=O)O)C(=O)N(c2ccccc2)N(c2ccccc2)C1=O | – | inactive | – |
| O=C1O[C@H]([C@@H](O)CO)C(O)=C1O | – | inactive | – |
| COc1cc([C@H]2Oc3cc([C@H]4Oc5cc(O)cc(O)c5C(=O)[C@@H]4O)ccc3O[C@@H]2CO)ccc1O | – | inactive | – |
| Cc1c(F)cc2c(=O)c(C(=O)O)cn3c2c1CCC3C (stereo not drawn) | – | inactive | – |
| CO[C@]1(NC(=O)CSC(F)F)C(=O)N2C(C(=O)O)=C(CSc3nnnn3CCO)CO[C@H]21 | – | inactive | – |
| CCOC(=O)c1ccc(C#Cc2ccc3c(c2)C(C)(C)CCS3)nc1 | – | – | inactive |

Assay: Primary qHTS to identify inhibitors of SARS-CoV-2 cell entry (AID 1645846); also: nearly all actives have a fitted effect of over 45% in size; also: potency is read from the fitted curve at half-maximal effect
Conditions: SARS-CoV-2 pseudovirus cell entry assay, luminescence; activity change, negative = inhibition: at 57.1 µM (top of the series) unless noted; series mostly up to 57.1 µM
How it was run: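 Luminescence readout (Bright-Glo luciferase) 48 h after pseudoparticle addition. HEK293-ACE2 cells, 1500/well; compound pre-incubation 1 h; Normalized to spike PP and bald PP.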

| SMILES | Potency | activity change, negative = inhibition | outcome |
| --- | --- | --- | --- |
| CN1CCN(CCCN2c3ccccc3Sc3ccc(S(=O)(=O)N(C)C)cc32)CC1 | 25.1 µM (active) | – | – |
| Cc1ccc(C(=O)Nc2ccc(S(=O)(=O)O)c3cc(S(=O)(=O)O)cc(S(=O)(=O)O)c23)cc1NC(=O)c1cccc(NC(=O)Nc2cccc(C(=O)Nc3cc(C(=O)Nc4ccc(S(=O)(=O)O)c5cc(S(=O)(=O)O)cc(S(=O)(=O)O)c45)ccc3C)c2)c1 | – | -17.2% [at 27.1 µM] | – |
| CCN(CC)CC(=O)OCC(=O)[C@@]1(O)CC[C@H]2[C@@H]3CCC4=CC(=O)CC[C@]4(C)[C@H]3[C@@H](O)C[C@@]21C | – | – | inactive |
| C[C@@H]1C[C@H]2[C@@H]3CCC4=CC(=O)C=C[C@]4(C)[C@@]3(F)[C@@H](O)C[C@]2(C)[C@@]1(O)C(=O)COC(=O)c1ccncc1 | – | – | inactive |
| CN1CCN(C2=Nc3ccccc3Sc3ccc(Cl)cc32)CC1 | – | -10.6% | – |
| CNC[C@H](O)c1ccc(O)c(O)c1 | inactive | – | – |
| Nc1ccc(C(=O)NCC(=O)O)cc1 | – | 4.24% | – |
| C[C@@H](C1=C(CCN(C)C)Cc2ccccc21)c1ccccn1 | – | -25.9% | – |
| C[N+]1(CC2COC(c3ccccc3)(C3CCCCC3)O2)CCCCC1 (stereo not drawn) | – | -2.6% | – |
| O=C(NC1CCN(CCc2c[nH]c3ccccc23)CC1)c1ccccc1 | – | -25.8% | – |
| CN(C)CCN(Cc1cccs1)c1ccccn1 | – | -3.24% | – |
| CCCn1cnc2c1c(=O)n(CCCCC(C)=O)c(=O)n2C | – | – | inactive |
| Cc1c(N(C)C)c(=O)n(-c2ccccc2)n1C | – | -10.1% | – |
| C[C@]12CCC(=O)C=C1[C@@H]1C[C@@H]1[C@H]1[C@@H]3[C@@H]4C[C@@H]4[C@@]4(CCC(=O)O4)[C@@]3(C)CC[C@@H]12 | – | 0.82% and 2.72% | – |
| O=C(O)/C=C/c1ccc(Cn2ccnc2)cc1 | inactive | – | – |
| COC(=O)C1=C(C)NC(COC(N)=O)=C(C(=O)OC(C)C)C1c1cccc(Cl)c1Cl (stereo not drawn) | – | -3.4% | – |
| NC(CSCC(=O)O)C(=O)O (stereo not drawn) | – | 0.853% | – |
| C=CC[N+]1([C@H]2C[C@H]3[C@@H]4CC[C@H]5C[C@H](OC(C)=O)[C@@H](N6CCCCC6)C[C@]5(C)[C@H]4CC[C@]3(C)[C@H]2OC(=O)CC)CCCCC1 | – | – | inactive |
| NC(=O)Cc1cccc(C(=O)c2ccccc2)c1N | – | – | inactive |
| COc1ccc2c(c1)c(CC(=O)O)c(C)n2C(=O)c1ccc(Cl)cc1 | – | – | inactive |

| SMILES | Potency | activity change, negative = inhibition | outcome |
| --- | --- | --- | --- |
| CC(=O)OCC(=O)[C@@]1(O)CCC2C3CCC4=CC(=O)CC[C@]4(C)C3[C@@H](O)C[C@@]21C (stereo partly drawn) | – | – | inactive |
| O=C(O)CCC(=O)OC[C@@H](NC(=O)C(Cl)Cl)[C@H](O)c1ccc([N+](=O)[O-])cc1 | – | -2.41% | – |
| O=c1[nH]cnc2c1ncn2[C@@H]1O[C@H](CO)[C@@H](O)[C@H]1O | – | – | inactive |
| CC[N+](CC)(CC)CCOC(=O)C(C1CCCC1)C1CCCC1 | – | -6.21% | – |
| CCn1cc(C(=O)O)c(=O)c2cc(F)c(N3CCNCC3)nc21 | – | – | inactive |
| Cc1ccc(=O)n(-c2ccccc2)c1 | – | – | inactive |
| CC(=O)Nc1ccc(S(=O)(=O)Nc2ccc([N+](=O)[O-])cc2)cc1 | – | – | inactive |
| CCC1NC(=O)c2cc(S(N)(=O)=O)c(Cl)cc2N1 (stereo not drawn) | – | -25.9% | – |
| CC1(C)[C@@H]2CC[C@@]1(C)C(=O)C2 | – | – | inactive |
| O=C1C(c2[nH]c3ccccc3c2O)=Nc2ccccc21 | – | -0.955% | – |
| N[C@@H](Cc1c[nH]c2ccc(O)cc12)C(=O)O | – | – | inactive |
| CC(O)COc1ccccc1 (stereo not drawn) | – | – | inactive |
| CCCNC(C)(C)COC(=O)c1ccccc1 | – | 3.38% | – |
| CCCCC1(COC(=O)CCC(=O)O)C(=O)N(c2ccccc2)N(c2ccccc2)C1=O | – | – | inactive |
| O=C1O[C@H]([C@@H](O)CO)C(O)=C1O | – | – | inactive |
| COc1cc([C@H]2Oc3cc([C@H]4Oc5cc(O)cc(O)c5C(=O)[C@@H]4O)ccc3O[C@@H]2CO)ccc1O | – | -12.9% | – |
| Cc1c(F)cc2c(=O)c(C(=O)O)cn3c2c1CCC3C (stereo not drawn) | – | – | inactive |
| CO[C@]1(NC(=O)CSC(F)F)C(=O)N2C(C(=O)O)=C(CSc3nnnn3CCO)CO[C@H]21 | – | – | inactive |
| CCOC(=O)c1ccc(C#Cc2ccc3c(c2)C(C)(C)CCS3)nc1 | inactive | – | – |

— PubChem BioAssay (NCATS)
